# Experimental data as given in PubChem BioAssay (EPA / NIEHS).
# Some compounds were tested as several samples or in several runs, with calls that do not always agree. Active and inactive are the calls of the source. Rule for the calls: active = hit-call score of the fitted dose curve at least 0.9, where 1 is the maximum; inactive = score below 0.9.
# Assay: ATG_Ets_CIS: Attagene CIS-FACTORIAL HepG2 Assay for human Erythroblast Transformation Specific (ETS) (AID 2282941)
# Details: HepG2 ETS cis-reporter transcription, actives raise or lower the signal
# Procedure: ATG_CIS is a cell-based, multiplexed-readout assay that uses HepG2, a human liver cell line, with measurements taken at 24 hours after chemical dosing in a 24-well plate.ATG_Ets_CIS is one of 52 assay component(s) measured or calculated from the ATG_CIS assay. It is designed to make measurements of mRNA induction, a form of inducible reporter, as detected with fluorescence intensity signals by Reverse transcription polymerase chain reaction (RT-PCR) and Capillary electrophoresis technology.Data from the assay component ATG_Ets_CIS was analyzed into 1 assay endpoint. This assay endpoint, ATG_Ets_CIS, was analyzed with bidirectional fitting relative to DMSO as the negative control and baseline of activity. Using a type of inducible reporter, measures of mRNA for gain or loss-of-signal activity can be used to understand the reporter gene at the transcription factor-level as they relate to the gene ETS1. Furthermore, this assay endpoint can be referred to as a primary readout, because this assay has produced multiple assay endpoints where this one serves a reporter gene function. To generalize the intended target to other relatable targets, this assay endpoint is annotated to the dna binding intended target family, where the subfamily is winged helix-turn-helix.
# Human liver HepG2 cells are transiently transfected with multiple reporter transcription units (MRTUs) in 6-well plates using FuGene 6 reagent (Roche; 3 ml FuGene/1 mg DNA). The MRTU constructs are regulated by a cis-regulating element (promoter). […] A major difference between the CIS and TRANS system is that in CIS activities of endogenous TFs are measured, whereas the TRANS assay evaluates changes in activities of exogenous, chimeric NR-Gal4 proteins. […] At the end of 24 hour incubation, total RNA was isolated using TriZol reagent (Invitrogen). The isolated RNA is then reverse-transcribed using oligo(dT) primer and Mo-MLV reverse transcriptase (Invitrogen) with DNAse I (Ambion) treatment for 30 min. The one-tenth of the produced cDNA was amplified by PCR using Taq DNA polymerase (Invitrogen) and two reporter sequence-specific primers. The PCR products were fluorescently labeled by primer extension with 6-arboxyfluorescein (6-FAM) 5'-labeled reporter sequence-specific primer (2 min at 95 C, 20 s at 68 C and 10 min at 72 C) and these products were digested with 5U of HpaI (New England Biolabs) for 2h at 37 C. The fragments were purified using Qiaquick PCR columns (Qiagen), analyzed on an ABI 3130xL genetic analyzer (Applied Biosystems) with peak positions identified by using a set of X-rhodamine (ROX)-labeled MapMarker1000 molecular weight standards (BioVentures). The raw capillary electrophoresis data was processed using Attagraph software (Attagene).
Compound,outcome,AC50
CSC(=O)c1cccc2nnsc12,inactive,–
COC(=O)c1ccccc1S(=O)(=O)NC(=O)Nc1nc(OC(F)F)cc(OC(F)F)n1,inactive,–
COCCO,inactive,–
N#CSCSc1nc2ccccc2s1,inactive,–
CCSC(=O)N(CC(C)C)CC(C)C,inactive,–
CCCN(CCC)c1c([N+](=O)[O-])cc(C(F)(F)F)c(N)c1[N+](=O)[O-],inactive,–
c1ccc(Nc2ccccc2)cc1,inactive,–
CCOC(=O)C(C)Oc1ccc(Oc2cnc3cc(Cl)ccc3n2)cc1 (stereo not given),inactive,–
CC(C)CCCCCCc1ccc(O)cc1,inactive,17.1 µM (active)
COc1nc(C)nc(NC(=O)NS(=O)(=O)c2ccccc2OCCCl)n1,inactive,–
C[C@]12C[C@H](O)[C@H]3[C@@H](CCC4=CC(=O)CC[C@@]43C)[C@@H]1CC[C@@H]2C(=O)CO,inactive,–
CCN(CC)C(=O)c1cccc(C)c1,inactive,–
COC(=O)c1c(Cl)nn(C)c1S(=O)(=O)NC(=O)Nc1nc(OC)cc(OC)n1,inactive,–
COc1c(Cl)ccc(Cl)c1C(=O)O,inactive,–
C#CCOC(=O)[C@@H](C)Oc1ccc(Oc2ncc(Cl)cc2F)cc1,inactive,–
CCCCC(CC)COC(=O)c1ccccc1C(=O)O (stereo not given),inactive,–
OB(O)O,inactive,–
CCCOC(=O)c1ccc(C(=O)OCCC)nc1,inactive,–
CC1(C)C(C=C(Cl)Cl)C1C(=O)OCc1cccc(Oc2ccccc2)c1 (stereo not given),inactive,–
S=C(S)NCCNC(=S)S.[Mn+2].[S-]C([S-])=NCCN=C([S-])[S-].[Zn+2],inactive,–

Compound,outcome,AC50
C#C[C@]1(O)CC[C@H]2[C@@H]3CCC4=CC(=O)CC[C@@H]4[C@H]3CC[C@@]21CC,inactive,–
CCCCC(CC)CN1C(=O)C2C3C=CC(C3)C2C1=O (stereo not given),inactive,–
O=C(c1ccc(O)cc1O)c1ccc(O)cc1O,inactive,–
O=C(c1ccccc1)C1CCCCC1,inactive,–
CCC(C)OC(=O)N1CCCCC1CCO (stereo not given),inactive,–
O=C(O)C1(C(=O)Nc2ccc(Cl)cc2Cl)CC1,inactive,–
CCN(Cc1c(F)cccc1Cl)c1c([N+](=O)[O-])cc(C(F)(F)F)cc1[N+](=O)[O-],inactive,–
O=C(Nc1ccc([N+](=O)[O-])cc1Cl)c1cc(Cl)ccc1O,inactive,–
CCCCCOC(=O)COc1cc(N2C(=O)C3=C(CCCC3)C2=O)c(F)cc1Cl,inactive,–
CCOC(=O)COc1cc(-n2ncc(C(F)(F)F)c(C)c2=O)c(F)cc1Cl,inactive,–
CCOC(=O)c1ccc(O)cc1,inactive,–
CCCCOCCOCCOCc1cc2c(cc1CCC)OCO2,inactive,–
COC(=O)c1ccccc1C(=O)O,inactive,–
COC(=O)c1ccc(I)cc1S(=O)(=O)NC(=O)Nc1nc(C)nc(OC)n1,inactive,–
CCOC(=O)[C@H](C)Oc1ccc(Oc2nc3ccc(Cl)cc3o2)cc1,inactive,–
CCCOC(=O)NCCCN(C)C,inactive,–
N[C@@H](Cc1cc(I)c(Oc2ccc(O)c(I)c2)c(I)c1)C(=O)O,inactive,–
CCCCOC(=O)[C@@H](C)Oc1ccc(Oc2ccc(C(F)(F)F)cn2)cc1,inactive,–
COC(=O)c1ccc(CNS(C)(=O)=O)cc1S(=O)(=O)NC(=O)Nc1nc(OC)cc(OC)n1,inactive,–
